Measured values as given in PubChem BioAssay (NCATS).
Where “and” joins values, the source holds several entries; their conditions need not be identical. Equal entries are not always repeated. Results filed as inconclusive are left out. Calls of active or inactive are those of the source. Unless noted, calls follow the shape of the dose curve; as a rule, active = well fitted curve in the direction sought with a large enough effect; inconclusive = small, poorly fitted or top-dose-only effect, or another doubt; inactive = no such curve, though single readings can be large; an effect the other way counts as inactive or inconclusive.

Tests used:
[1] = qHTS Assay for Lipid Storage Modulators (AID 1519; calls by dose curve; as to activity change, negative = inhibition: % is scaled to controls: 0 for no effect and ±100 for the full control effect); details: Drosophila S3 cells, BODIPY lipid droplet/cell ratio, laser cytometry, cells loaded with oleic acid
In short: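 Cells seeded at 5,000 per well were treated with compounds over a concentration series and loaded with oleic acid (400 uM, as added). Lipid droplet fluorescence (488 nm excitation, 500-530 nm channel) was read by laser-scanning cytometry and normalized to 20 uM Triacsin C.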

[2] = target: DNA repair nuclease/redox regulator APEX1 (Homo sapiens) (UniProt P27695); assay: qHTS Validation Assay for Inhibitors of the Human Apurinic/apyrimidinic Endonuclease 1 (APE1) (AID 1705; also: potency is read from the fitted curve at half-maximal effect;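 as to activity change, negative = inhibition: TAMRA fluorescence gain over two minutes as APE1 cuts a quenched THF abasic duplex; % is scaled to controls: 0 for no effect and ±100 for the full control effect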); details: purified APE1 endonuclease activity, fluorescence, titration; series mostly up to 57.1 µM
DNA repair nuclease/redox regulator APEX1 (Homo sapiens), sequence (P27695 whole entry, looked up): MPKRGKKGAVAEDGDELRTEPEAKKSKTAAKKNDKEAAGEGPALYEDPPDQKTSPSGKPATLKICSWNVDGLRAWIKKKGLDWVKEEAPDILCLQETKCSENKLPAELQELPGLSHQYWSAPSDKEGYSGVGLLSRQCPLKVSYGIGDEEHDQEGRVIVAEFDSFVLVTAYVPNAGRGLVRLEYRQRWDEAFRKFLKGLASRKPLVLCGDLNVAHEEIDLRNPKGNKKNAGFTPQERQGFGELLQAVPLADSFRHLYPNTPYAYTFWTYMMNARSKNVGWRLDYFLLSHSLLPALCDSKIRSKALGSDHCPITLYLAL
In short: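 Fluorogenic double-stranded THF abasic-site substrate (5'-TAMRA/3'-BHQ-2), 50 nM final. Enzyme preincubated with compound 15 min at room temperature, then substrate added. Kinetic fluorescence (ex 525/em 598 nm) read three times at 60 s intervals; activity taken as third-minus-first read difference.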

[3] = Counterscreen for APE1 Inhibitors: Fluorescent Dye Displacement Validation Assay (AID 1707); details: fluorescent dye displacement from DNA; series mostly up to 57.1 µM;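 also: plate controls were ThO with dsDNA and no compound for no effect and ThO without dsDNA for full effect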
In short: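 Thiazole Orange displacement from dsDNA: 250 nM ThO with 50 nM TAMRA-labelled abasic-site (tetrahydrofuran) duplex in 50 mM Tris-HCl pH7.5, 50mM NaCl, 2 mM MgCl2, 0.01% Tween-20. Loss of endpoint fluorescence (ex 480 nm, em 540 nm) flags DNA binders.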

[4] = target: Endonuclease 4 (Escherichia coli (strain K12)) (UniProt P0A6C1); assay: Counterscreen for APE1 Inhibitors: qHTS Validation Assay for Inhibitors of Endonuclease IV (AID 1708); also: potency is read from the fitted curve at half-maximal effect; as to activity change, negative = inhibition: % is scaled to controls: 0 for no effect and ±100 for the full control effect; details: E. coli endonuclease IV, DNA cleavage fluorescence; series mostly up to 57.1 µM
In short: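 Cleavage of a quenched abasic-site DNA duplex (50 nM, 5'-TAMRA, 3'-BHQ-2) by 2 nM enzyme is followed as fluorescence increase. Compounds are preincubated with enzyme 15 min at room temperature before substrate addition.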

[5] = qHTS for differential inhibitors of proliferation of Plasmodium falciparum line GB4 (AID 1816); details: Potency: Plasmodium falciparum GB4 proliferation inhibition; series mostly up to 28.7 µM;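 also: potency is read from the fitted curve at half-maximal effect; parasite growth measured after 72 h incubation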
[6] = target: Alpha-galactosidase A (Homo sapiens) (UniProt P06280); assay: Counterscreen for Glucocerebrosidase Inhibitors: qHTS Assay for Human alpha-Galactosidase at pH 4.5 (AID 992); details: purified enzyme, fluorogenic substrate; series mostly up to 76.9 µM; also: 0% is about no effect
Alpha-galactosidase A (Homo sapiens), sequence (P06280 whole entry, looked up): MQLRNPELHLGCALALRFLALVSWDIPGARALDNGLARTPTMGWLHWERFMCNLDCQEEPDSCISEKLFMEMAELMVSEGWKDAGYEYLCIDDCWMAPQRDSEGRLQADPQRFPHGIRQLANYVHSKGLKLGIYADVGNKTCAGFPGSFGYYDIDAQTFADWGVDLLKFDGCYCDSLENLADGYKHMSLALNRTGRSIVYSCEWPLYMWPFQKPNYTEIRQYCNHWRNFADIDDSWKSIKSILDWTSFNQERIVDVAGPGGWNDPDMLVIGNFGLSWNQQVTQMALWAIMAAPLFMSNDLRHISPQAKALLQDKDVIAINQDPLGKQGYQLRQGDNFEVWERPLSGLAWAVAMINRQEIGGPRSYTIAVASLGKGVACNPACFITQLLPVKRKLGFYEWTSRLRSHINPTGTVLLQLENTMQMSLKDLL
In short: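 Enzyme at 2 nM final was combined with compound (0.7 nM to 77 uM) and 80 uM 4-methylumbelliferyl alpha-D-galactopyranoside in 50 mM citric acid, 0.005% Tween-20, pH 4.5. After 20 min at room temperature, fluorescence was read (Ex 365/Em 440 nm); AC50 came from Hill fits.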

[7] = Cell Viability - LYMP1-002 - Assay at 24 hr (AID 993); details: LYMP1-002 lymphoblastoid cells viability; series mostly up to 92.2 µM; also: potency is read from the fitted curve at half-maximal effect
In short: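 qHTS, LYMP1-002 lymphoblastoid, 24 h cpd, 37 C, CellTiter-Glo ATP luminescence; AC50 via Hill eq.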

[8] = target: alpha-glucosidase (Oryza sativa, rice) (UniProt Q653V4); assay: Counterscreen for Glucocerebrosidase Inhibitors: qHTS Assay for Rice alpha-Glucosidase at pH 5.0 (AID 997); details: rice alpha-glucosidase enzyme activity; series mostly up to 76.9 µM;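 also: 0% = full activity with enzyme and -100% = basal without enzyme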
In short: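 Rice alpha-glucosidase (4 nM final) with 400 uM 4-methylumbelliferyl-alpha-D-glucopyranoside in citrate buffer pH 5.0, 20 min at room temperature, stopped at pH 10; fluorescence 365/440 nm, compounds 0.7 nM–77 uM, AC50 from Hill fits.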

[9] = qHTS for differential inhibitors of proliferation of Plasmodium falciparum line 7G8 (AID 1815); details: Plasmodium falciparum 7G8 proliferation inhibition; series mostly up to 28.7 µM;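 also: potency is read from the fitted curve at half-maximal effect; parasite growth measured after three days of incubation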
[10] = Cell Viability - LYMP2-008 (AID 980); details: LYMP2-008 lymphoblastoid cell viability, qHTS; series mostly up to 92.2 µM; also: nearly all actives have a fitted effect of over 60% in size; also: potency is read from the fitted curve at half-maximal effect
In short: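 Acute cytotoxicity is scored as concentration-dependent loss of cellular ATP in a human lymphoblastoid line after 24 hr treatment at 37 C. ATP is quantified by luciferase luminescence.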

[11] = Cell Viability - LYMP2-010 (AID 981); details: LYMP2-010 lymphoblastoid cell viability, qHTS; series mostly up to 92.2 µM;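 also: cells exposed to compound for 24 hours at 37 °C; nearly all actives have a fitted effect of over 55% in size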; also: potency is read from the fitted curve at half-maximal effect
In short: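 Acute toxicity is scored as a concentration-dependent loss of cellular ATP in human lymphoblastoid cells after 24 hr compound exposure in complete medium. Tetraoctylammonium bromide is the positive control.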

[12] = Cell Viability - LYMP2-016 (AID 984); details: LYMP2-016 lymphoblastoid cell viability, qHTS; series mostly up to 92.2 µM;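 also: cells exposed to compound for 24 hours at 37 °C; nearly all actives have a fitted effect of over 55% in size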; also: potency is read from the fitted curve at half-maximal effect
In short: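 Human lymphoblastoid LYMP2-016 cells, 2500 per well, treated with compounds for 24 h at 37 C. Viability read as intracellular ATP by CellTiter-Glo luminescence after 30 min at room temperature; AC50 from Hill fits of concentration-response.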

[13] = Cell Viability - LYMP2-020 (AID 986); details: series mostly up to 92.2 µM; also: nearly all actives have a fitted effect of over 55% in size; also: potency is read from the fitted curve at half-maximal effect
In short: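 Acute cytotoxicity in a human lymphoblastoid line is scored as a concentration-dependent fall in cellular ATP after 24 hr at 37 C in complete medium. The positive control is tetraoctylammonium bromide, and potency is given as Hill-fit AC50.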

[14] = Cell Viability - LYMP2-022 (AID 987); details: LYMP2-022 lymphoblastoid cell viability; series mostly up to 92.2 µM; also: nearly all actives have a fitted effect of over 55% in size; also: potency is read from the fitted curve at half-maximal effect
In short: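 Acute toxicity in a human lymphoblastoid line is scored as decreased intracellular ATP after 24 hr compound treatment at 37 C. ATP is measured by CellTiter-Glo luminescence; curves are fitted with the Hill equation to give AC50.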

[15] = Cell Viability - LYMP2-026 (AID 989); details: LYMP2-026 lymphoblastoid cell viability, qHTS; series mostly up to 92.2 µM; also: nearly all actives have a fitted effect of over 50% in size; also: potency is read from the fitted curve at half-maximal effect
In short: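 Concentration-dependent loss of intracellular ATP in human lymphoblastoid cells after 24 hr at 37 C, quantified by luciferase luminescence. AC50 derived from standard Hill equation.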

[16] = Cell Viability - LYMP1-002 - Assay at 40 hr (AID 994); details: LYMP1-002 lymphoblastoid cell viability; series mostly up to 92.2 µM; also: nearly all actives have a fitted effect of over 60% in size; also: potency is read from the fitted curve at half-maximal effect
In short: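 Viability in the human lymphoblastoid line was measured as intracellular ATP via CellTiter-Glo after 40 hr compound exposure. Tetraoctylammonium bromide served as positive control.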

[17] = Cell Viability - LYMP2-012 (AID 982); details: LYMP2-012 lymphoblastoid cell viability qHTS; series mostly up to 92.2 µM
[18] = Cell Viability - LYMP2-014 (AID 983); details: LYMP2-014 lymphoblastoid cells, viability qHTS; series mostly up to 92.2 µM;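 also: plate controls were DMSO only for no effect and 92 µM tetraoctylammonium bromide for full effect; nearly all actives have a fitted effect of over 50% in size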
In short: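 Decrease in intracellular ATP after 24 hr treatment at 37 C, measured by luciferase luminescence, indicated cytotoxicity. Concentration-response data were fitted with the standard Hill equation to give AC50.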

[19] = Cell Viability - LYMP2-024 (AID 988); details: LYMP2-024 lymphoblastoid cell viability; series mostly up to 92.2 µM;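 also: cells exposed to compound for 24 hr at 37 °C; plate controls were DMSO only for no effect and 92 µM tetraoctylammonium bromide for full effect; nearly all actives have a fitted effect of over 60% in size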
In short: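 Acute toxicity is measured as concentration-dependent loss of intracellular ATP in a human lymphoblastoid line treated 24 hours at 37 C. Luciferase luminescence quantifies ATP; AC50 values come from standard Hill-equation modelling.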

[20] = measured here: cell count channel max response
[21] = measured here: lipid channel max response

Cc1cc2c(cc1S(N)(=O)=O)S(=O)(=O)CCC2
inactive: activity change, negative = inhibition ([1]; at 25.7 µM (top of the series)) -2.69%
1.67%: max response [1, 21]
5.71%: max response [1, 20]

c1ccc2c(CC3=NCCN3)cccc2c1
-14.5% and 1.91%: max response [1, 20]
-13.5% and 9.6%: max response [1, 21]
inactive: activity change, negative = inhibition ([1]; at 25.7 µM (top of the series)) -0.324% | activity change, negative = inhibition ([1]; at 57.5 µM (top of the series)) 4.27%

NS(=O)(=O)c1cc2c(cc1C(F)(F)F)NC(Cc1ccccc1)NS2(=O)=O (centres undefined)
inactive: activity change, negative = inhibition ([1]; at 57.5 µM (top of the series)) 2.56%
10.5%: max response [1, 21]
6.37%: max response [1, 20]

Nc1ccc(S(=O)(=O)Nc2ccc(Cl)nn2)cc1
5.1% and 34.7%: max response [1, 21]
inactive: activity change, negative = inhibition ([1]; at 25.7 µM (top of the series)) 0.129% | activity change, negative = inhibition ([1]; at 57.5 µM (top of the series)) 9.01%
5.02% and 19.5%: max response [1, 20]

CN(C)CCOC(C)(c1ccccc1)c1ccccn1 (centres undefined)
active: Potency [5] 6.31 µM
-9.47%: max response [1, 21]
inactive: activity change, negative = inhibition ([1]; at 57.5 µM (top of the series)) 3.29% | Potency [2] | Potency [3] | Potency [4]
-15.9%: max response [1, 20]

CN(C)CCC=C1c2ccccc2CCc2ccccc21
-13.5% and 9.92% and -13.3%: max response [1, 20]
-18.6% and 12.5% and -14.8%: max response [1, 21]
inactive: outcome [6] | Potency [7] | outcome [8] | activity change, negative = inhibition ([1]; at 25.7 µM (top of the series)) -5.26% | activity change, negative = inhibition ([1]; at 57.5 µM (top of the series)) -0.124% and 0.255% | Potency [2] | Potency [3]

OCCN1CCN(CCCN2c3ccccc3Sc3ccc(Cl)cc32)CC1
active: Potency [9] 3.55 µM | Potency [5] 4.47 µM
-14.4% and -12.4%: max response [1, 20]
-12.9% and -6.81%: max response [1, 21]
inactive: outcome [6] | outcome [8] | activity change, negative = inhibition ([1]; at 25.7 µM (top of the series)) -1.31% | activity change, negative = inhibition ([1]; at 57.5 µM (top of the series)) 2.76% | Potency [2] | Potency [3]

CNCCCC1c2ccccc2C=Cc2ccccc21
active: Potency [9] 5.62 µM | Potency [5] 10 µM
-11.5% and -13.6%: max response [1, 20]
inactive: outcome [6] | outcome [8] | activity change, negative = inhibition ([1]; at 25.7 µM (top of the series)) -5.19% | activity change, negative = inhibition ([1]; at 57.5 µM (top of the series)) 0.497% | Potency [2] | Potency [3]
-15.9%: max response [1, 21]

CC[C@H]1CN2CCc3cc(OC)c(OC)cc3[C@@H]2C[C@@H]1C[C@H]1NCCc2cc(OC)c(OC)cc21
inactive: Potency [3] | Potency [4]

Cc1c(O)cccc1C(=O)N[C@@H](CSc1ccccc1)[C@H](O)CN1C[C@H]2CCCC[C@H]2C[C@H]1C(=O)NC(C)(C)C
active: Potency [10] 39.8 µM | Potency [11] 50.1 µM | Potency [12] 50.1 µM | Potency [13] 50.1 µM | Potency [14] 39.8 µM | Potency [15] 50.1 µM | Potency [7] 39.8 µM | Potency [16] 31.6 µM

C[C@]12C[C@H](O)[C@H]3[C@@H](CCC4=CC(=O)CC[C@@]43C)[C@@H]1CC[C@@H]2C(=O)CO
inactive: Potency [10] | Potency [11] | outcome [17] | outcome [18] | Potency [12] | Potency [13] | Potency [14] | outcome [19] | Potency [15] | outcome [6] | Potency [7] | Potency [16] | outcome [8]

CN(C)CCCN1c2ccccc2Sc2ccc(Cl)cc21
inactive: outcome [6] | outcome [8] | Potency [2] | Potency [3]
active: Potency [9] 4.47 µM | Potency [5] 11.2 µM

CC(C(O)c1ccc(O)cc1)N1CCC(Cc2ccccc2)CC1 (centres undefined)
active: Potency [9] 7.08 µM | Potency [5] 3.98 µM
inactive: Potency [2] | Potency [3] | Potency [4]

NCCNCCNCCNCCN
inactive: Potency [10] | Potency [11] | outcome [17] | outcome [18] | Potency [12] | Potency [13] | Potency [14] | outcome [19] | Potency [15] | Potency [7] | Potency [16]

NC(=O)c1ncn([C@@H]2O[C@H](CO)[C@@H](O)[C@H]2O)n1
inactive: Potency [10] | Potency [11] | outcome [17] | Potency [12] | Potency [13] | Potency [14] | outcome [19] | Potency [15] | outcome [6] | Potency [7] | Potency [16] | outcome [8] | Potency [2] | Potency [3] | Potency [4]

CCN(CC)CCCC(C)Nc1c2ccc(Cl)cc2nc2ccc(OC)cc12 (centres undefined)
active: Potency [2] 15.8 µM | Potency [4] 12.6 µM | Potency [9] 0.178 µM | Potency [5] 0.0891 µM

COc1ccccc1O
inactive: Potency [10] | Potency [11] | outcome [17] | outcome [18] | Potency [12] | Potency [13] | Potency [14] | outcome [19] | Potency [15] | Potency [7] | Potency [16]

CCCn1cnc2c1c(=O)n(CCCCC(C)=O)c(=O)n2C
51.1%: max response [1, 20]
inactive: outcome [6] | outcome [8] | activity change, negative = inhibition ([1]; at 57.5 µM (top of the series)) 0.49% | Potency [2] | Potency [3] | Potency [4]
50.9%: max response [1, 21]

CSc1ccc2c(c1)C(N1CCN(C)CC1)Cc1ccccc1S2 (centres undefined)
inactive: Potency [2] | Potency [3]
active: Potency [9] 6.31 µM | Potency [5] 11.2 µM

NCCNCCNCCN
inactive: Potency [10] | Potency [11] | outcome [17] | outcome [18] | Potency [12] | Potency [13] | Potency [14] | outcome [19] | Potency [15] | Potency [7] | Potency [16]

[Cl][In]([Cl])[Cl]
inactive: Potency [10] | Potency [11] | outcome [17] | outcome [18] | Potency [12] | Potency [13] | Potency [14] | outcome [19] | Potency [15] | Potency [7] | Potency [16]
